Laboratory results reported in PubChem BioAssay AID504941 (Broad Institute, 2011).
Screen size: about 1,200 compounds; about 170 (14%) were called active. The rule behind the calls is not given here. Only a sample is shown. Results with a measured potency or affinity are listed apart.

Experiment: twin-arginine translocation blockade, bacterial reporter – cherry-pick, set 2, plate reader, dose response (AID 504941)
Conditions: E. coli Tat transport reporter; series mostly up to 38 µM; activity change, negative = inhibition: at the top concentration

Activity change, negative = inhibition, inactive:
O=c1cc(O)nc[nH]1 -1.49%
CC1(C)CC(=O)C/C(=N\NC(=O)CCc2ccc(S(=O)(=O)N3CCOCC3)cc2)C1 0.359%
COc1cccc(COC(=O)C2CC(=O)N(Cc3ccco3)C2)c1OC (stereo unspecified) -18.3%
CCc1ccc2c(CSc3nnnn3C)cc(=O)oc2c1 1.88%
O=c1[nH]c(N2CCCCC2)nc2c1CCCC2 22.6%
S=c1nc(-c2ccccc2Br)[nH][nH]1 3.19%
CCOC(=O)N1CCN(c2ccc(C(=O)CC)cc2F)CC1 -16.3%
CN(C)c1nc(SCC#N)nc(N2CCOCC2)n1 -12.4%
CCCC(=O)NC1=C(C#N)C2(CCCC2)Cc2ccccc21 21.4%
c1ccc(CC2=NCCN2)cc1 27.8%
O=S(=O)(/N=C(/Nc1ccccc1)c1ccccc1)c1cccs1 16%
O=C(Nc1cccc(NC(=O)c2ccco2)c1)c1ccccc1 -7.6%
N#Cc1ccccc1CSc1ccccn1 -4.99%
O=C1CCCN1Cc1ccccc1 3.9%
COc1ccc(Cl)cc1S(=O)(=O)Nc1noc2ccccc12 -10.8%
Nc1ccccc1C(=O)NCC1(c2ccccc2)CCCC1 -13.6%
Cc1ccccc1Nc1nnc(C)c(=O)[nH]1 -11.2%
Cc1ccc(C(=O)N2CCCC(CCC(=O)NCc3ccc(F)c(F)c3)C2)cn1 (stereo unspecified) -11.3%
CCCc1cc(=O)oc2cc(OCC(=O)N(C)C)c(Cl)cc12 13.6%
C#CCNC(=O)C1=C[C@H](c2csc3ccccc23)[C@@H](CCCO)[C@H](OCC)O1 3.86%
COc1cc(OC)cc(C(=O)N(CN2CCCC2=O)c2ccccc2OC)c1 -1.04%
CCOCCCNC(=S)NCCNc1nc2ccc(C)cc2cc1C#N -5.46%
Cc1ccsc1C1C(C#N)=C(N)OC2=C1C(=O)CC(C)C2 (stereo unspecified) 11.4%
CC(=O)N(Cc1ccc(F)cc1)c1cccc(C)c1C -14.8%
Cc1ccc(NC(=O)C(c2ccc(Cl)cc2)N2CCCCC2)cc1 (stereo unspecified) -1.59%
Cc1cc(C(=O)N2CCN(c3ccccc3)CC2)no1 3.1%
Cc1cc(C)n2nc(SC(C)C(=O)N3CC(C)OC(C)C3)nc2n1 (stereo unspecified) -4.69%
CC1=C(C#N)C(c2cn(-c3ccccc3)nc2-c2cccs2)C(C#N)=C(C)N1 24.9%
Cc1nc2ncnn2c(C)c1CCC(=O)N1CCCCC1 4.61%
CCNC(=O)OCC12CC3CC(CC(C3)C1)C2 2.46%
CCOc1ccccc1NC(=O)NCc1ccc2c(c1)OCO2 21.1%
O=C1CN(C(=O)COC(=O)c2cc(S(=O)(=O)N3CCOCC3)ccc2Cl)c2ccccc2N1 15.5%
Cc1ccc(-c2n[nH]c3c2C(c2ccccc2)N(c2ccc(C(=O)O)cc2)C3=O)cc1 (stereo unspecified) -5.26%
COc1ccc(CN2CCN(C(=O)C3CCC(CNS(=O)(=O)c4ccccc4)CC3)CC2)c(OC)c1OC (stereo unspecified) 6.45%
Cc1nn(-c2ccccc2)c2nc3c(cc12)C(=O)CCC3 16.6%
CC(=O)c1ccc(NC(=O)CSc2nc(N3CCOCC3)nc(N3CCOCC3)n2)cc1 -10.8%
COc1ccc(-n2c(Cc3cccn3C)nnc2SCC(=O)Nc2ccc(C(C)=O)cc2)cc1 17.2%
Cc1ccc(-c2nc3ccccc3s2)cc1NC(=S)NC(=O)c1cccc2ccccc12 9.11%
COc1ccc(-c2nc3ccccc3o2)cc1NC(=O)c1ccc(Br)o1 9.12%
Cc1cc(NC(=O)C2CC2)ccc1NC(=O)c1cccs1 2.3%
CC1=NN(c2ccccc2)C(=O)C1c1ccccc1 (stereo unspecified) 23.5%
O=C(NCCOC(=O)c1cccs1)c1cccnc1 -2.94%
CCOC(=O)CNS(=O)(=O)Cc1ccccc1 7.82%
CCOC(=O)CNC(=O)c1ccccc1 4.19%
Cc1cc2ncn(CCOc3ccccc3)c2cc1C -9.86%
COc1ccc(/C=C(/NC(=O)c2cccc([N+](=O)[O-])c2)C(=O)O)cc1OC 2.13%
CC(C)(C)OC(=O)N(CCc1ccccc1)Cc1cccc(OCc2cccc(NC(=O)/C=C/c3ccccc3)c2)c1 23.8%
O=C(Nc1cccnc1Cl)c1noc2c1CCc1ccccc1-2 -13.1%
Cc1ccc(CN(C(=O)c2sc3ccccc3c2Cl)C2CCS(=O)(=O)C2)cc1 (stereo unspecified) 5.46%
COc1ccccc1-n1nc(C(=O)Nc2ccc3c(c2)OCO3)c2ccccc2c1=O 26.9%
C=CCNC(=O)c1ccccc1NC(=O)Nc1ccccc1 9.76%
COCCN(C(=S)Nc1c(C)cc(C)cc1C)C(C)c1cccnc1 (stereo unspecified) 6.68%
CCOC(=O)Cc1c[nH]c2ccc([N+](=O)[O-])cc12 2.39%
CCOCCCNC(=O)c1ccc(Cn2c(=S)[nH]c3c([nH]c4ccc(OC)cc43)c2=O)cc1 25.4%
O=C(/C=C/c1ccccc1)Nc1cc(S(=O)(=O)N2CCOCC2)ccc1N1CCCC1 12.8%
COc1ccc(N=C2SC(C(=O)O)CC(=O)N2Cc2ccc(OC)c(OC)c2)cc1 (stereo unspecified) 2.87%
CNC(=O)C1CCN(S(=O)(=O)c2c(C)noc2/C=C/c2cccc(OC)c2)CC1 22.2%
COc1cc(/C=N/NC(=O)c2ccccn2)ccc1OC(=O)c1ccc(Br)cc1 31.3%
COc1ccc([N+](=O)[O-])cc1/C=N/NC(=O)Cc1ccccc1 10.8%
C=CCNC(=S)Nc1cccc2[nH]ncc12 4.33%
O=C(O)c1cn(-c2ccc(F)cc2)c2cc(N3CCNCC3)c(F)cc2c1=O -53.8%
CN1C2CCC1CC(NS(=O)(=O)c1cc(Cl)c(Cl)cc1Cl)C2 (stereo unspecified) 15.7%
CCCCSc1nc2c(c(=O)[nH]c(=O)n2C)n1CCc1ccccc1 -19.5%
O=C(CCc1nc2ccccc2c(=O)[nH]1)OCC(=O)c1cccc(Cl)c1 -12.3%
COc1ccc(S(=O)(=O)N2CCOCC2)cc1NC(=O)c1ccc2c(c1)OCO2 -13.2%
CCOc1ccc(S(=O)(=O)N2CCCCC2)cc1NC(=O)CN1C(=O)NC(CC)(c2ccccc2)C1=O (stereo unspecified) -7.52%
Cc1c(C)c2c(C)nn(-c3ccccc3)c2[nH]c1=O -0.775%
CC(C)(C)c1nn2cnnc2n(/N=C/c2cccc3ccccc23)c1=O 24.3%
CCOC(=O)c1c(N/C=C(\C#N)c2nc(-c3ccc(OC(C)=O)cc3)cs2)sc2c1CCC2 12.3%
CCc1nc2cc3sc(CC)nc3cc2s1 15.8%
CC(C)c1ccc(NC(=O)c2snc3ccc(Cl)cc23)cc1 -3.4%
Cc1ccc(C(=O)Nc2nc(C)c(C(=O)Nc3ccc4c(c3)CCC4)s2)cc1 15.6%
Cc1ccc[n+](CC(=O)c2cc3ccccc3oc2=O)c1 3.31%
Cc1nc2scc(-c3ccccc3)c2c(=O)n1/N=C/c1ccco1 11.6%
Cc1ccc(-n2c3nc(=O)[nH]c(=O)c-3cc3c(C)nn(-c4ccccc4)c32)c(C)c1 11.6%
COc1ccc(-c2noc(CSc3nnc(-c4ccncc4)n3-c3ccc(F)cc3)n2)cc1OC -7.91%
CCCCc1c(O)nc(SCC(=O)c2ccccc2)[nH]c1=O 3.64%
CCN(CC)CCCn1c(C)cc2c(c1=O)C(c1cccc(Cl)c1)C(C#N)=C(N)O2 (stereo unspecified) 17.9%
Cc1ccc(NC(=O)CN2CCN(c3ccccn3)CC2)c(Cl)c1 12.6%
Cc1cc(Cl)ccc1NC(=O)CN1CCCC1 -11.6%
O=C(CCCn1c(=O)[nH]c2ccsc2c1=O)N1CCCCC1 -18.6%
CC(C)OC(=O)Cn1c(=O)oc2ccccc21 -1.58%
O=C(C1CC(=O)N(C2CCCC2)C1)N1CCN(c2ccc(F)cc2)CC1 (stereo unspecified) -6.74%
Nc1nc2ccc([N+](=O)[O-])c(N)c2s1 15.8%
CCCn1c(=N)c(S(=O)(=O)c2ccc(F)cc2)cc2c(=O)n3cccc(C)c3nc21 -9.12%
CC(C)c1cc(C(N)=O)c(NC(=O)c2cccc(COc3ccc(Cl)cc3)c2)s1 10.4%
CCn1nc(-c2ccccc2)c2nc3ccccc3nc21 27.2%
C=C1CSc2nc(=O)c3c4c(sc3n21)CCCC4 7.3%
COc1ccc(C(CNC(=O)c2cc(SC)ccc2Cl)N(C)C)cc1 (stereo unspecified) 0.77%
O=c1/c(=C/c2ccc(O)c([N+](=O)[O-])c2)sc2nc3ccccc3n12 4.56%
CCn1cc(C(=O)O)c(=O)c2cc(F)c(N3CCN(C(=S)NC(=O)c4ccc(F)c(F)c4)CC3)cc21 422%
Cc1ccnc(NC(c2cccnc2)c2ccc3cccnc3c2O)c1 (stereo unspecified) 1.66%
Oc1c(Br)cc(C2N=C(c3ccccc3)NO2)cc1Br (stereo unspecified) 13.5%
CCOC(=O)C1(c2nc(N)cs2)COC(=O)C1 (stereo unspecified) 8.65%
COc1ccccc1-c1ccc(=O)n(CC(=O)Nc2ccc(C(=O)N3CCCC3)cc2)n1 -4.17%
Nc1nc(NCC2CCCO2)nc(Nc2cccc(Cl)c2)c1[N+](=O)[O-] (stereo unspecified) -1.52%
O=C(c1ccccc1)N1CCN(c2nc3ccc([N+](=O)[O-])cc3s2)CC1 8.95%
COc1ccc(CNC(=O)Cn2nnc(-c3ccc(NC(=O)C4CCCCC4)cc3)n2)cc1 11.5%
Cc1ccc(NC(=O)c2ncn(CCCNCc3ccccn3)n2)cc1C 7.97%
O=C(NCc1cccs1)Nc1cccc(Cl)c1 -9.39%
COc1ccc(CCNC(=O)CN2CCOc3ccccc32)cc1OC 15.9%
COc1ccc(N2CCN(C3CC(=O)N(c4ccc5c(c4)OCCO5)C3=O)CC2)cc1 (stereo unspecified) 31.4%
Cc1ccc(O)c(C(=O)c2coc(=N)c(C(=O)NC(C)C)c2)c1 -5.5%
C=CCNc1ccccc1S(=O)(=O)NCc1ccccc1 15.6%
O=C(Nc1ccc(Oc2ccccc2)nc1)C1CCCCN1Cc1ccc(OCCO)cc1 (stereo unspecified) 1.23%
CCOc1ccc(Nc2nc3c(c(=O)[nH]2)CCCC3)cc1 4.88%
COc1ccc(/C=C/C(=O)Nc2ccccc2C(=O)O)cc1OC 1.99%
NS(=O)(=O)c1ccc(CCNC(=O)Cc2ccc(S(=O)(=O)N3CCCC3)s2)cc1 -6%
CCn1cc(C(=O)O)c(=O)c2cc(F)c(N3CCN(C)CC3)cc21 -89.3%
CC1COc2c(N3CCN(C)CC3)c(F)cc3c(=O)c(C(=O)O)cn1c23 (stereo unspecified) -81.4%
O=C(NC(Cc1ccccc1)c1nc2ccccc2[nH]1)c1ccc(Cl)c([N+](=O)[O-])c1 (stereo unspecified) -0.833%
